Sampled rows, rich in hits. Any-hit rate of the full collection: about 3.5%.
GPR151 activ: activators of human GPR151, primary screen, cell-based, PathHunter beta-arrestin, luminescence. G-protein coupled receptor 151 (Homo sapiens), Q8TDV0. PathHunter beta-arrestin GPR151 cells. activation, % at 11.2 µM. 650,000 compounds, 1% hits. AID 1508602, 2020; in the data active = activation above about 4.9%;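 note: 0% = median of compound wells and 100% = cells with positive control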
MITF primary: MITF inhibitors, primary screen, biochemical, AlphaScreen, human | Microphthalmia-associated transcription factor (Homo sapiens), O75030 | AlphaScreen MITF homodimerization, bead proximity signal | inhibition, % at 2.6 µM | 650,000 compounds, 0.91% hits; in the data active = inhibition above about 50%;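 note: 0% = vehicle wells with protein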
FBW7 activator: FBW7 E3 ligase activators, primary screen, biochemical, AlphaScreen, human. 650,000 compounds, 0.13% hits. AlphaScreen FBW7–phospho-cyclin E peptide binding, activator screen. normalized activity (activation), % at 26.1 µM. F-box/WD repeat-containing protein 7 (Homo sapiens), Q969H0; in the data active = normalized activity above about 1.9%;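 note: purified mutant Fbw7 with reduced substrate affinity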
Target sequence (Q969H0 whole entry, looked up): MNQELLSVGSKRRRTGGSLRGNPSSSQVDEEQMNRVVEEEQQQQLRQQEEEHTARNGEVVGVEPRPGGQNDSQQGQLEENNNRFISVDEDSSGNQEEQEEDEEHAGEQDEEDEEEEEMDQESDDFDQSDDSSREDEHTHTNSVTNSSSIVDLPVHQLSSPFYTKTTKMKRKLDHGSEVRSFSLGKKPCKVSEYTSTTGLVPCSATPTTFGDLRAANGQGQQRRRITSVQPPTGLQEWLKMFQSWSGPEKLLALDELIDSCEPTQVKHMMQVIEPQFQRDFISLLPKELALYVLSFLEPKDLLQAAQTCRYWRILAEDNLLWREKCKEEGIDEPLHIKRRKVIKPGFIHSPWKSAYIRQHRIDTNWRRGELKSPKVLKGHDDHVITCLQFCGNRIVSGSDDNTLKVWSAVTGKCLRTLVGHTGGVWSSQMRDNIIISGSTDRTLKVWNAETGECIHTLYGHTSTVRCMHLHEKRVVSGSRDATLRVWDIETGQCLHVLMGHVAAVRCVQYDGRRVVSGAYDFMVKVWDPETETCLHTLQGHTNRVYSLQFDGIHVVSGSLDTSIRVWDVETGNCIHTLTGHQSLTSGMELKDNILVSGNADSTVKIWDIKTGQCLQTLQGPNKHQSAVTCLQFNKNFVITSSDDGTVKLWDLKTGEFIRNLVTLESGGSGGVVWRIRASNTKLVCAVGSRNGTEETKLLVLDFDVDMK
TEAD-YAP inh: TEAD-YAP interaction inhibition, primary screen, TEAD-YAP interaction inhibitor project, luminescence, HEK-TIYL cells; TEAD-Gal4/YAP UAS-luciferase luminescence; inhibition, % at 9.12 µM; 640,000 compounds, 1.4% hits; AID 1259422, 2018; in the data active = inhibition above about 32%;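 note: 0% = median of test compound wells and 100% = reference inhibitor wells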
MITF inh conf: MITF inhibitors, retest of hits, confirmation, biochemical, AlphaScreen, triplicate | shares compounds with MITF primary | AlphaScreen MITF homodimerization, biotin/His-MITF beads | inhibition, % at 2.6 µM | 4,700 compounds, 16% hits | AID 1259372, 2018;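 active = inhibition above a cutoff derived from the DMSO control wells, cut at about 28% in these data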;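 note: 0% = MITF dimer wells with DMSO only; inhibitors lower the bead chemiluminescence by keeping MITF from dimerizing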
AS interf DR: AlphaScreen optical interference compounds, dose response, counter-screen, biochemical, HTS; shares compounds with MITF primary; AlphaScreen optical interference counterscreen, cell-free; IC50, µM; 480 compounds, 6% hits; AID 1259373, 2018; call rule not given here
AS interf ctr: AlphaScreen optical interference compounds, counter-screen for MITF inhibitor project, biochemical, triplicate | shares compounds with MITF primary | LysRS AlphaScreen counterscreen, signal interference | inhibition, % at 2.6 µM | 4,700 compounds, 7.6% hits | AID 1259376, 2018;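 active = inhibition above a cutoff derived from the DMSO control wells, cut at about 30% in these data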
* hit, by the source's call; · = no result given.

SMILES	GPR151 activ	MITF primary	FBW7 activator	TEAD-YAP inh	MITF inh conf	AS interf ctr	others
NC(=O)CSc1nc2ccccc2n1CC(=O)N1CCOCC1	2.3	62.1*	0.0	-5.8	12.5	14.3
O=C(CC(O)(C(F)(F)F)C(F)(F)F)Nc1ccccc1Br	-0.3	10.4	1.2	-7.6	·	·
N#Cc1ccc(C(=O)Nc2sc3c(c2C(N)=O)CCN(Cc2ccccc2)C3)cc1	1.0	1.8	-0.2	9.7	·	·
Cc1c(Cl)cccc1NC(=O)c1ccccc1C(=O)O	1.4	13.3	0.1	7.5	·	·
CC(C)(C)c1ccc(C(=O)N/N=C/c2ccc(O)cc2O)cc1	0.6	-50.7	-0.1	8.6	·	·
COc1cc(C(=O)NCc2ccc(C(=O)NCCc3ccccc3)cc2)cc(OC)c1OC	-0.7	10.8	0.1	-5.2	·	·
CN(C)CC#CCOC(c1ccccc1)c1ccccc1	-0.8	4.8	-0.2	-0.6	·	·
CN(C)CCOc1ccc2ccccc2c1	0.3	75.9*	-0.1	-0.4	-17.1	-2.6
Cc1ccc2oc(=O)c3cnn(CC(=O)Nc4ccccc4Cl)c3c2c1	0.2	0.2	0.7	-4.3	·	·
NC(=O)COc1ccc2c(C(F)(F)F)cc(=O)oc2c1	-0.6	53.7*	-0.1	12.4	-23.2	15.2
CCOc1ccccc1[C@@H]1C[C@H]2CN(Cc3ccccc3OC)C(=O)[C@]23CCCN13	2.6	3.6	0.0	12.6	·	·
C=CCc1cc(C)ccc1OCCNC(C)C	-0.1	87.6*	0.0	10.3	-19.4	-3.0
Cc1cccc(N=c2c([N+](=O)[O-])nn(-c3ccc(Cl)cc3)n2O)c1	-1.2	78.0*	-0.4	10.2	8.5	9.5
CC(C)(C)C1=Nc2ccccc2NC(=O)C1	-0.2	13.1	0.2	-3.8	·	·
Cc1cccc(N2C(=O)C3C4C=CC(O4)C3C2=O)c1C (stereo unspecified)	0.2	50.9*	-0.5	6.1	-0.7	9.6
COC(=O)COc1ccc2c(C)c(C)c(=O)oc2c1C	-1.5	7.8	0.8	2.6	·	·
c1nc(N2CCOCC2)c2c3c(sc2n1)CCC3	0.1	17.1	0.0	16.3	·	·
Fc1cccc(CN2CCN(C3CCCCC3)CC2)c1	-0.2	72.3*	0.0	9.5	6.7	11.5
COc1ccccc1C(CC#N)c1ccc2c(c1)OCO2 (stereo unspecified)	-0.8	13.6	0.3	13.6	·	·
O=C(COC(=O)CCOc1ccccc1)Nc1ncc(C(F)(F)F)cc1Cl	-1.0	-10.0	-0.1	11.4	·	·
Cc1cc(C)nc(NS(=O)(=O)c2ccc(NC(=O)NC(=O)N(C)S(C)(=O)=O)cc2)n1	-1.9	9.2	0.3	3.3	·	·
Cc1cc(OCCN2CCNCC2)cc(C)c1Cl	0.5	61.9*	-0.1	4.9	0.0	1.6
O=C(NCc1cccnc1)c1ccnc(-c2cccs2)c1	-0.1	50.9*	0.0	9.4	29.8*	-3.0	AS interf DR=>6.93
Cc1ccc(-c2[nH]ncc2CN2CCN(C)CC2)cc1	-1.5	69.0*	1.3	6.2	-11.4	-3.8
CC(C)c1nnc2n1CCN(Cc1ccc3c(c1)OCCO3)CC2	0.4	11.8	-0.1	10.9	·	·
CC(=O)C(Sc1nc(-c2ccco2)nc2c1c(=O)n(C)c(=O)n2C)C(C)=O	-1.5	8.4	-0.1	1.5	·	·
CCC(=O)Nc1ccccc1N1CCCC1	2.1	4.0	0.0	4.8	·	·
c1ccc(CN2CCC(N3CCN(C4CC5CCC4C5)CC3)CC2)cc1 (stereo unspecified)	1.9	34.8	-0.1	4.6	·	·
C=Cn1ccnc1P(c1ccccc1)c1nccn1C=C	-0.5	104.1*	-1.3	-7.5	110.2*	100.3*
CN1CCN(CC(=O)Nc2ccc(N3CCCCCC3)cc2)CC1	0.2	55.4*	-0.3	-2.6	-12.6	37.2*

Compound activity: PubChem BioAssay, The Scripps Research Institute Molecular Screening Center
